Laboratory results as given in paper PMC4336329 (PLoS ONE, 2015).
Hit rate of the full screen: of about 310,000 compounds, about 14,000 (4.5%) showed an effect of 50% or more. The effect is printed as a negative number. The sample as a whole holds a higher share of strong results than the screen did.

Molecular target: human ether-à-go-go-related gene (hERG) potassium channel (human, UniProt Q12809)
Test: primary screen, population patch clamp on CHO cells stably expressing hERG; higher = less effect of the substance
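Also: peak tail current of the secondary pulse compared with the same well before compound.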

Sequence of human ether-à-go-go-related gene (hERG) potassium channel (Q12809 whole entry, looked up): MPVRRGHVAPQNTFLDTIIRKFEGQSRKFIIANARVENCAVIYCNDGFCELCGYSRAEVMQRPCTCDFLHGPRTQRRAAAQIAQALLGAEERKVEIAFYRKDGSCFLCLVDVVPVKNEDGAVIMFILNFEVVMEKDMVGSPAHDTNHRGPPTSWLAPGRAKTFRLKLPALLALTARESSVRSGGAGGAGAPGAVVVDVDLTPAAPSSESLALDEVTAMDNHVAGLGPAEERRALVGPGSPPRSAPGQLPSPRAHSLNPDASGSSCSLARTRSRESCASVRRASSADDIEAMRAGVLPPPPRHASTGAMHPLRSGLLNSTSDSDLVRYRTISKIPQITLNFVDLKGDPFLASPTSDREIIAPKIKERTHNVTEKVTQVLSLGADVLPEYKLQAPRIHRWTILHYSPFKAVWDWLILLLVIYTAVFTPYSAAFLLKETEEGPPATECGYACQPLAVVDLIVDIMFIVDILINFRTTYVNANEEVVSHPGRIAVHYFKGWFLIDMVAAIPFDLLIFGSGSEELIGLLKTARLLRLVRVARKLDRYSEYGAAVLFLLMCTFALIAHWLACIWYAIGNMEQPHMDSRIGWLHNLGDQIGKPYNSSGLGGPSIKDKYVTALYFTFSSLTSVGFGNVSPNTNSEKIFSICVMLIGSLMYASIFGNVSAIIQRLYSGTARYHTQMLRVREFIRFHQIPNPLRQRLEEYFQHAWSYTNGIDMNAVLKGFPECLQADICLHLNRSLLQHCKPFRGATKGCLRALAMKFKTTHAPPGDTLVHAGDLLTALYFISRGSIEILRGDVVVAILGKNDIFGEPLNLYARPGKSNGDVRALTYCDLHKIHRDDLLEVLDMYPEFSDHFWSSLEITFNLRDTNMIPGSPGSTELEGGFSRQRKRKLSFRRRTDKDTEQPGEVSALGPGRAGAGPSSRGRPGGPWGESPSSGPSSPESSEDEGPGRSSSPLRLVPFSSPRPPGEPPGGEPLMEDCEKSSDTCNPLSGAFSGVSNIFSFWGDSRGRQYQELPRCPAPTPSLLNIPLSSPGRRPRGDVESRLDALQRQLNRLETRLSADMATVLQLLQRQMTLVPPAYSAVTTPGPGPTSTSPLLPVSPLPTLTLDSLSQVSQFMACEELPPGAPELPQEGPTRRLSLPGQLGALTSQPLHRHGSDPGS

| Compound | hERG current change (%, negative = inhibition) at 10uM [%] |
| --- | --- |
| COc1cccc(CN2CCN(Cc3[nH]c4ccccc4c3C)CC2CCO)c1 (centres unmarked) | -60.5 |
| CCN(CC)CCCN1CC(=O)N2[C@@H](Cc3c([nH]c4ccccc34)C2(C)C)C1=O | 1.24 |
| COc1ccc(S(=O)(=O)n2cnc3ccccc32)cc1OC | 12.4 |
| CCOc1ccccc1OCCCC(=O)N(CC)CC(=O)Nc1c(F)cccc1F | -1.78 |
| CCCCP(=O)(CCCC)Cc1ccccc1O | 13.9 |
| N#Cc1nc(-c2ccco2)oc1NCCN1CCOCC1 | 7.46 |
| Cc1ccc(NC(=S)N(CCCN(C)C)Cc2cc3cc4c(cc3[nH]c2=O)OCO4)cc1 | -41.7 |
| COc1cccc(OCc2cc(C(=O)NCCN3CCCCC3CO)no2)c1 (centres unmarked) | 2.5 |
| CC(NC(=O)c1ccccc1C(=O)O)c1ccc(-n2ccnc2)cc1 (centres unmarked) | 16 |
| CCC1C(=O)N=C(SCC(=O)Nc2cccc3ccccc23)NC1=O (centres unmarked) | -7.84 |
| O=C(Oc1ccnc2cc(Cl)ccc12)N1CCCCCC1 | -23 |
| O=C(NCC1CCCO1)c1ccc([N+](=O)[O-])s1 (centres unmarked) | 25.4 |
| O=C(Nc1cc(Cl)ccc1N1CCCC1)C1=NN(c2ccccc2)C(=O)CC1 | -16.9 |
| CCCCc1nnc(SCC(=O)Nc2nccs2)n1CC | 4.93 |
| Cc1cc(C)n2nc(C(=O)OCCOc3ccc(Br)cc3)nc2n1 | -55.3 |
| CCOC(=O)/C(C#N)=C/C=C1/C=CC=CN1C | 3.01 |
| c1ccc(-c2nc(NCCCn3ccnc3)c3ccccc3n2)cc1 | -59.3 |
| CCOc1ccc(NC(=O)N2CCC(n3nnc4ccccc43)CC2)cc1 | -15.4 |
| Cc1ccc(SC(C)C(=O)NCc2cccnc2)cc1 (centres unmarked) | 5.44 |
| CS(=O)(=O)N(Cc1ccccc1)c1ccc(C(=O)Nc2cccnc2)cc1 | -5.96 |
| COc1cc2nc(N3CCN(C(=O)[C@H]4COc5ccccc5O4)CC3)nc(N)c2cc1OC | -37.7 |
| COc1cccc(NC(=S)C(C#N)=C2N(C)c3ccccc3N2C)c1 | 4.88 |
| COc1ccccc1NC=C1C(=O)OC(C)(C)OC1=O | -24 |

| Compound | hERG current change (%, negative = inhibition) at 10uM [%] |
| --- | --- |
| O=C(NC1CCS(=O)(=O)C1)/C(=C\c1ccc(F)cc1)NC(=O)c1ccccc1 (centres unmarked) | -34.7 |
| CCC(=O)C(C#N)(c1ccc(OC)c(OC)c1)C(C)C (centres unmarked) | -7.65 |
| CCN(CC)CCNC(=O)C1c2ccccc2C(=O)N(C)C1c1cn(C)c2ccccc12 (centres unmarked) | -19.5 |
| O=C(C[n+]1cc(-c2ccccc2)n2c1CCCCC2)c1ccc(Cl)cc1.[Br-] | -23.4 |
| CCN1CCN(S(=O)(=O)c2ccc(Cl)c(C(=O)N(C)CCOc3ccc(Cl)cc3)c2)CC1 | -52.8 |
| CCC(=O)Nc1cccc(-c2nc3ccc(C)cc3o2)c1 | -13.4 |
| CCN(CC)CCN(CC)Cc1ccccc1Br | -19.8 |
| O=C1SCCC1NC(=O)C(c1ccccc1)c1ccccc1 (centres unmarked) | 3.15 |
| Cc1ccc2nc(N3CCN(C)CC3)c(C#N)cc2c1 | -42.3 |
| Nc1ccc(N2CCOCC2)c(Cl)c1 | 1.49 |
| CC1(C)C2CCC1(C)C(OC(=O)C[n+]1ccccc1N)C2.[Br-] (centres unmarked) | -35.3 |
| CC(Oc1ccccc1)C(=O)NC1C(=O)N2C1SC(C)(C)C2C(=O)[O-].[K+] (centres unmarked) | 35.9 |
| O=C(Oc1cc2oc(=O)cc(-c3ccccc3)c2cc1Cl)C1CCCCC1 | 4.05 |
| CC(=O)Nc1ccc(Sc2ncccc2C(=O)Nc2ccc(F)cc2)cn1 | 13.9 |
| COc1ccc(N(C(=O)c2csnn2)C(C(=O)NC2CCCC2)c2ccccc2)cc1 (centres unmarked) | -9.35 |
| CC1CCCC(C)N1CC(O)COCc1ccccc1F.Cl (centres unmarked) | 13.2 |
| CCC(C)(C)NC(=O)C(c1ccc(OC)cc1)N(C(=O)CCC(=O)Nc1cc(C)on1)c1ccc(OC)cc1OC (centres unmarked) | -7.89 |
| O=C1NC(=O)/C(=C\c2ccc(OCc3cnc(Cl)s3)cc2)S1 | 19.9 |
| O=C(Nc1cccc(Cl)c1)Nc1cc(S(=O)(=O)N2CCOCC2)ccc1N1CCCC1 | -38.9 |
| CCC(CC)NC(=O)c1nn(Cc2ccccc2)c(=O)c2ccccc12 | 10.9 |
| CC1(C)C(=O)N(CCN2CCC(C(=O)c3ccc(F)cc3)CC2)c2ccccc21.Cl | -70.5 |
| O=C(NCCC1=CCCCC1)Nc1ccc2nsnc2c1 | 8.84 |
| O=c1ccc2cc(S(=O)(=O)N3CCN(c4ccc(Cl)cc4)CC3)ccc2o1 | -52.8 |

| Compound | hERG current change (%, negative = inhibition) at 10uM [%] |
| --- | --- |
| CCN(CC)S(=O)(=O)c1cccc(-c2nnc(SCC(=O)c3ccc(Cl)s3)n2C)c1 | -52.7 |
| CCOc1ccc(/C=N/NC(=O)CN2CCCCCCC2)cc1 | -63 |
| CCn1c(SC)nnc1-c1nn(-c2ccccc2)ccc1=O | 11.3 |
| Cc1noc(C)c1CC(=O)N1CCCC(C(=O)c2ccc(C(C)(C)C)cc2)C1 (centres unmarked) | -18.8 |
| Oc1ccc(/C=N/N2CCN(Cc3ccccc3)CC2)cc1 | 7.33 |
| O=C(CCCn1c(=O)[nH]c2ccsc2c1=O)NCc1cccs1 | 4.11 |
| Cc1nc(-c2ccccc2)sc1C1(C)CC(c2ccc(C#N)cc2)=NO1 (centres unmarked) | -3.07 |
| Cc1ccnc(NS(=O)(=O)c2ccc(NC(=O)Cc3ccccc3)cc2)n1 | 5.26 |
| COc1ccc(S(=O)(=O)N2CCOCC2)cc1C(=O)N(C)CCOc1ccc(Cl)cc1 | -79.8 |
| Cc1ccc(-n2[nH]c(C)c(C=Nc3ccc(S(=O)(=O)Nc4nccs4)cc3)c2=O)c(C)c1 | -35 |
| Cn1c(SCC(=O)Nc2ccc(Cl)cc2F)nnc1-c1ccco1 | -59.4 |
| CCOc1ccc(Br)cc1S(=O)(=O)N1CCC(C(N)=O)CC1 | -8.56 |
| Cc1c(C(=O)NN2CCOCC2)oc2ccccc12 | 16.5 |
| CCN1C(=O)/C(=C/C=C2/SCCN2C)SC1=S | 4.78 |
| CC(=O)c1ccc(NC(=O)Nc2ccncc2)cc1 | 15.3 |
| O=C(Nc1ccc(Br)cc1)N1CCCC(O)C1 (centres unmarked) | 6.54 |
| COc1ccc(C(=O)NCC(=O)OCC(=O)c2ccc3c(c2)NC(=O)CO3)cc1 | -65.1 |
| CN(C)CCNC(=O)c1cc(Sc2ccc(F)cc2)nc2ccccc12 | -72.5 |
| Cc1nn(Cc2c(F)c(F)c(F)c(F)c2F)c(C)c1NC(=O)c1cccc(COc2ccccc2Cl)c1 | -3.4 |
| CN(C)CCNC(=S)Nc1ccc(F)c(F)c1F | 22.3 |
| CCc1ccc(N(CC(=O)Nc2ccccc2C(=O)N2CCCC2)S(C)(=O)=O)cc1 | -10.6 |
| CCOc1ccc(CN2CCN(CCCc3ccccc3)CC2CCO)cc1 (centres unmarked) | -76 |
| COCCn1c(SCC(=O)Nc2ccc(OC)cc2OC)nc2ccccc2c1=O | 10.5 |

| Compound | hERG current change (%, negative = inhibition) at 10uM [%] |
| --- | --- |
| O=[N+]([O-])c1ccc(-n2nnnc2-c2ccccc2)c([N+](=O)[O-])c1 | 6.9 |
| Cl.FC(F)(F)c1ccc(CN2CCNCC2)cc1 | 0.155 |
| CC(C)C[C@H]1CN=C(N(C)C)N1CCCCc1ccccc1 | -64.7 |
| Cc1cccc(C)c1NS(=O)(=O)c1c(C)[nH]c(=O)[nH]c1=O | -14.2 |
| CCOC(=O)CC1=NN(c2ccccc2)C(=O)/C1=C\c1ccc(N(C)C)cc1 | 24.6 |
| CC(C)CN(CCCNC(=O)CN1C(=O)COc2ccc(S(=O)(=O)N3CCOCC3)cc21)CC(C)C | 6.18 |
| CCN(CC)CCCNC(=O)c1nn(-c2ccc(OC)cc2OC)c(=O)c2ccccc12 | -0.745 |
| Cc1nc2ccccc2n1CCOc1ccc(F)cc1 | -19.8 |
| Cc1cc(=O)oc2cc(OCC(=O)NC3CC(C)(C)NC(C)(C)C3)ccc12 | -34.2 |
| Cc1cc(C)nc(SCCCNCc2ccc(Br)cc2)n1.Cl | -36.1 |
| CCCCC(CC(O)COCCC)C(=O)NN (centres unmarked) | 16.1 |
| O=C(CSCc1ccc(Br)cc1)N1CCOCC1 | 3.5 |
| O=C(NCCN1CCCCC1)c1ccc(Oc2cc(Cl)cc(Cl)c2)o1 | -54.8 |
| CCNC(=S)N1CCN(CC(=O)Nc2ccc(OC)cc2)CC1 | -34.3 |
| O=C(CSc1nc(=O)n2ccccc2n1)NCc1ccc2c(c1)OCO2 | -37.8 |
| COc1ccc(-n2c(CNc3ccc(C)cc3)nnc2SCC(=O)Nc2nc(-c3ccccc3)cs2)cc1 | -23.1 |
| O=C(CNC(=O)c1cccc(Br)c1)N/N=C/c1ccc[nH]1 | 22.5 |
| Cc1[nH]c(C)c2c(=O)n(-c3ccccc3)ncc12 | 10.2 |
| CCCCNCC1C(Oc2ccc(Cl)cc2)C(=O)N1c1ccccc1C.Cl (centres unmarked) | -65.9 |
| CNC(=S)N(CCO)Cc1cc2cc3c(cc2[nH]c1=O)OCO3 | 24 |
